Measurements reported in PubChem BioAssay (NCI).
Compounds without any hit were thinned out: in the full panel of roughly 83,000, 20% have a hit.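 Results are percent growth after 48 hours of single-concentration exposure. 100 means growth as in untreated cells, lower positive values show inhibition; negative values down to -100 show cell death.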 Unmarked numbers belong to inactive results. Active and inactive are the calls of the source. Rule for the calls: active = growth percent below 10; inactive = the rest.

Legend:
Experiment in all cases: NCI-60 one-dose screen, 48 h (100 = growth as untreated, 0 = no growth, -100 = all killed)
Settings in all cases: 10 µM unless noted
SR leukemia = test system: SR leukemia
RPMI-8226 leukemia = test system: RPMI-8226 leukemia
OVCAR-8 ovarian = test system: OVCAR-8 ovarian
OVCAR-5 ovarian = test system: OVCAR-5 ovarian
OVCAR-4 ovarian = test system: OVCAR-4 ovarian
SK-OV-3 ovarian = test system: SK-OV-3 ovarian
IGROV1 ovarian = test system: IGROV1 ovarian
OVCAR-3 ovarian = test system: OVCAR-3 ovarian
HS 578T breast = test system: HS 578T breast
NCI/ADR-RES ovarian = test system: NCI/ADR-RES ovarian

SMILES	growth (SR leukemia)	growth (RPMI-8226 leukemia)	growth (OVCAR-8 ovarian)	growth (OVCAR-5 ovarian)	growth (OVCAR-4 ovarian)	growth (SK-OV-3 ovarian)	growth (IGROV1 ovarian)	growth (OVCAR-3 ovarian)	growth (HS 578T breast)	growth (NCI/ADR-RES ovarian)
CN(C)c1ccc(CNCCO)cc1	108%	84.6%	90.6%	67.6%	112%	71.4%	107%	104%	96%	103%
COc1ccc(C(O)c2cc3c(N)c(C(=O)Nc4cccc5ccccc45)sc3nc2C)cc1 (stereo not given)	12.7%	18.3%	10.9%	21.5%	34.5%	18.3%	9.69% (active)	0.772% (active)	-9.07% (active)	4.32% (active)
O=C(c1ccc(Br)cc1)C(Br)C(c1ccc(Cl)cc1)C(c1ccccc1)[N+](=O)[O-] (stereo not given)	103%	92.1%	95.3%	108%	81.4%	99.4%	108%	94.4%	87.1%	95.6%
CNCC[C@H](Oc1cccc2ccccc12)c1cccs1	51.9%	94.7%	82.1%	117%	71.7%	109%	84.7%	86.9%	67.5%	83.4%
O=S(Nc1ccccc1)c1ccc(Cl)cc1 (stereo not given)	78.8%	99.3%	100%	109%	95.5%	109%	105%	112%	84.6%	106%
O=C(/C=C/c1cn(-c2ccccc2)nc1-c1ccccc1)CCC(=O)NO	82.3%	99.3%	97.2%	118%	112%	98.8%	104%	99%	95.3%	101%
CC1(C)CC[C@]23CC[C@]4(C)[C@H](CC[C@@H]5[C@@]6(C)CCNCC(C)(C)[C@@H]6CC[C@]54C)[C@H]2[C@H]1OC3	4.33% (active)	29.7%	97.4%	106%	99.8%	96.5%	107%	98.5%	104%	104%
Nc1c(Cl)cc(/C=C2\C=Cc3ccccc32)cc1Cl	93.9%	107%	104%	102%	107%	102%	103%	111%	115%	101%
O=C(/C=C/c1ccco1)Nc1ncc(Cc2cc(Cl)ccc2Cl)s1	12.1%	23%	14.1%	34%	56.8%	31.9%	21.3%	-44% (active)	8.67% (active)	-0.63% (active)
COc1cc2c(cc1-c1c(C)noc1C)ncc1nc(CN3CCOCC3)n([C@H](C)COC(F)F)c12	33.7%	10.1%	46.1%	68.2%	35.9%	7.42% (active)	36.2%	23.1%	30%	40.8%
CCOC(=O)CNC1=C(Cl)C(=O)N(Cc2ccc(Cl)cc2)C1=O	105%	96.6%	100%	96.2%	101%	99.6%	97.9%	105%	101%	104%
COC(=O)[C@]1(C)CCC[C@]2(C)[C@H]3C[C@@H]4[C@H]5[C@@H]6CC/C(=N\OCC/C(N)=N/O)[C@H]5[C@@]3(CC[C@H]21)CC4(C(C)C)O6	5.07% (active)	39.1%	73.2%	93.3%	51.6%	89.9%	63.4%	53.1%	66.3%	32.1%
COc1cc([C@@H](CCO)C[C@H](C)c2ccc3ccccc3c2)cc(OC)c1OC	24.5%	22.6%	43.5%	70.2%	55.8%	33.8%	51.2%	8.71% (active)	22.2%	16.5%
COc1ccc2c(c1)C(C)Cc1c(ncnc1-n1cnc3cc(C)ccc31)N2C (stereo not given)	-0.883% (active)	11.9%	9.01% (active)	78.1%	58.2%	19.8%	27.5%	6.09% (active)	36.2%	6.69% (active)
Nc1ccc(-c2ccncc2)cc1NC(=O)N1CCCC1	91.8%	82.2%	85.3%	109%	101%	92.2%	99.4%	99.3%	93.7%	81.8%
S=c1ccnc[nH]1	131%	110%	100%	101%	117%	113%	110%	111%	113%	100%
FC(F)(F)c1[nH]ncc1-c1nc2ccc3[nH]ncc3c2c2c1CCCC2	-16.6% (active)	12.3%	13.7%	9.73% (active)	45.8%	-3.29% (active)	-8.57% (active)	9.88% (active)	-3.07% (active)	53.7%
Fc1cccc(-c2nc(-c3c[nH]c4ncccc34)cs2)c1	84.3% [100 µM]	68.4% [100 µM]	45.3% [100 µM]	74.9% [100 µM]	9.43% [100 µM] (active)	55.9% [100 µM]	81.5% [100 µM]	36.1% [100 µM]	46.5% [100 µM]	48.1% [100 µM]
CCN(CC)CCOc1ccc(Nc2ncc3cc(-c4c(Cl)cccc4Cl)c(=O)n(CCOC)c3n2)cc1	-30.8% (active)	2.23% (active)	9.23% (active)	2.15% (active)	35.3%	2.93% (active)	-21.9% (active)	-22% (active)	8.49% (active)	6.66% (active)
c1cc(OCCCCCOc2cccc(-c3nc4ccccc4[nH]3)c2)cc(-c2nc3ccccc3[nH]2)c1	-24.8% (active)	-47.1% (active)	15.7%	1.07% (active)	8.16% (active)	23.9%	10.8%	16.8%	25.3%	0.274% (active)
C=CCN=c1sc(-c2ccc3ccccc3c2)cn1NC(=O)c1cc2ccc1CCc1ccc(cc1)CC2	39.1%	25.8%	65.5%	103%	33.5%	82.1%	81.3%	53.2%	58.7%	67.2%
O=C(NCCN1CCOCC1)OCc1ccc2c(Cl)cc(Cl)c(O)c2n1	68.4%	56.2%	49.2%	106%	49.4%	91.8%	57.8%	62.1%	83.1%	5.25% (active)
Nc1nc(N)c2c(n1)NC(c1cccc(Nc3ccnc4cc(C(F)(F)F)ccc34)c1)CC(c1ccc3c(c1)OCO3)=N2 (stereo not given)	1.91% (active)	17%	73.4%	123%	85.9%	76.8%	73%	65.7%	66.9%	84.1%
O=C1OCC2=C1C(c1ccccc1)c1cc3c(cc1N2CCO)OCCO3 (stereo not given)	19.7%	27.9%	32.5%	37.5%	31.1%	22.4%	17.8%	-56.3% (active)	-9.64% (active)	-26.8% (active)
O=[N+]([O-])c1c(O)c(Cl)cc(Cl)c1Cl	87.9%	97.9%	101%	91.6%	109%	99.2%	111%	111%	117%	95.6%
CCOC(=O)c1ccc[nH]1	94.8%	90.5%	95.9%	78.9%	95.5%	108%	90.6%	115%	95%	95.2%
COC1C(O)CC(OC2CC(OC3CC(O[C@@H]4C(=O)c5c(cc6cc(OC7CC(OC8CC(O)C(O)C(C)O8)C(O)C(C)O7)c(C)c(O)c6c5O)CC4[C@H](OC)C(=O)O)OC(C)C3O)OC(C)C2O)OC1C (stereo not given in full)	18%	19%	15.6%	29.3%	44.8%	35.1%	23.7%	18%	23.5%	63%
